Assay [1] is described as follows: qHTS RealTime-Glo MT Cell Viability Assay in HEK293 cells - 0 hour (AID 1224880). Also: nearly all actives have a fitted effect of over 45% in size. Also: potency is read from the fitted curve at half-maximal effect. As to activity change, negative = cytotoxicity: top concentration of the series differs between compounds. The method, boiled down:
(§1)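 HEK293 + NanoLuc + prosubstrate, 600 cells/well; 5 h, 37 C/5% CO2; compound 23 nL in DMSO by pintool; 37 C; luminescence read at 0, 8, 16, 24, 32 and 40 h time points.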
(In general: qHTS replaces the single test concentration by a dilution series.)

A short description of assay [2]: A CellTox Green Cytotoxicity Assay to monitor cytotoxicity in HEK293 cells - 32 hour (AID 1224881). Also: nearly all actives have a fitted effect of over 40% in size. The method, boiled down:
(§2)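 Tox21 screen in HEK293: membrane-impermeant cyanine dye fluoresces on binding dead-cell DNA; compound pinned 5 h post-seeding, plates held at 37 C, signal read repeatedly through 40 h.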

A short description of assay [3]: A CellTox Green Cytotoxicity Assay to monitor cytotoxicity in HepG2 cells - 0 hour (AID 1224882). Also: nearly all actives have a fitted effect of over 35% in size. The method, boiled down: (§3)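 Measurements at 0, 8, 16, 24, 32 and 40 h of treatment captured CellTox Green fluorescence in HepG2 cells that had been co-plated with reagent and preincubated 5 h at 37 C/5% CO2.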
Assay [4] can be described thus: A CellTox Green Cytotoxicity Assay to monitor cytotoxicity in HepG2 cells - 32 hour (AID 1224883). Also: nearly all actives have a fitted effect of over 50% in size. The method, boiled down: as §3
A short description of assay [5]: A CellTox Green Cytotoxicity Assay to monitor cytotoxicity in HEK293 cells - 8 hour (AID 1224884). Also: nearly all actives have a fitted effect of over 35% in size. In outline: as §2
Assay [6] is described as follows: qHTS RealTime-Glo MT Cell Viability Assay in HepG2 cells - 16 hour (AID 1224885). Also: nearly all actives have a fitted effect of over 50% in size. In outline: (§4)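 Tox21 10K library screened in qHTS format on HepG2 cells carrying RealTime-Glo reagents. Compounds were added after a 5 h preincubation, and the luminescent signal from continuous culture was measured repeatedly during 40 h treatment.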
Assay [7] can be described thus: qHTS RealTime-Glo MT Cell Viability Assay in HEK293 cells - 24 hour (AID 1224886). Also: nearly all actives have a fitted effect of over 50% in size. Also: potency is read from the fitted curve at half-maximal effect. As to activity change, negative = cytotoxicity: top concentration of the series differs between compounds. In outline:
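Luminescence generated by NanoLuc from substrate produced by living HEK293 cells served as the viability signal. Each value reflects the reading at its stated time point during continuous 40 h compound exposure at 37 C.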

Assay [8] in a line: qHTS RealTime-Glo MT Cell Viability Assay in HEK293 cells - 8 hour (AID 1224887). Also: nearly all actives have a fitted effect of over 50% in size. Also: potency is read from the fitted curve at half-maximal effect. As to activity change, negative = cytotoxicity: top concentration of the series differs between compounds. In outline:
as §1

Assay [9] is described as follows: qHTS RealTime-Glo MT Cell Viability Assay in HepG2 cells - 0 hour (AID 1224889). Also: nearly all actives have a fitted effect of over 50% in size. Also: potency is read from the fitted curve at half-maximal effect. The method, boiled down:
as §4

Assay [10] can be described thus: A CellTox Green Cytotoxicity Assay to monitor cytotoxicity in HepG2 cells - 8 hour (AID 1224890). Also: nearly all actives have a fitted effect of over 45% in size. The method, boiled down: as §3
Assay [11] in a line: qHTS assay to identify small molecule antagonists of the estrogen receptor alpha (ER-alpha) signaling pathway using the BG1 cell line in the presence of 0.1 nM 17-beta-estradiol - cell viability counter screen (AID 1259241). Also: nearly all actives have a fitted effect of over 40% in size. In outline:
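Live-cell protease activity (CellTiter-Fluor fluorescence, 30 min) was read in the same wells after VM7Luc4E2 cells had been exposed to compounds with 0.1 nM 17beta-estradiol for 22 hr at 37C.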

A short description of assay [12]: qHTS assay to identify small molecule antagonists of the androgen receptor (AR) signaling pathway using the MDA cell line in the presence of 0.5 nM R1881 - cell viability counter screen (AID 1259242). Also: nearly all actives have a fitted effect of over 45% in size. The method, boiled down:
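Concentration-response screen of compounds for toxicity in MDA-kb2 reporter cells: 16 hr at 37C with 0.5 nM R1881, endpoint live-cell protease fluorescence measured in the reporter wells.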

Assay [13] deals with Estrogen receptor (Homo sapiens) (UniProt P03372). The assay can be described thus: qHTS assay to identify small molecule antagonists of the estrogen receptor alpha (ER-alpha) signaling pathway using the BG1 cell line in the presence of 0.1 nM 17-beta-estradiol (AID 1259244). Also: nearly all actives have a fitted effect of over 50% in size. The method, boiled down: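 Compounds were tested against 0.1 nM (final) 17beta-estradiol in VM7Luc4E2 cells, which express full-length ER-alpha and an ERE-luciferase reporter; luminescence was recorded following 22 h exposure.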
Sequence of Estrogen receptor (Homo sapiens) (P03372 whole entry, looked up): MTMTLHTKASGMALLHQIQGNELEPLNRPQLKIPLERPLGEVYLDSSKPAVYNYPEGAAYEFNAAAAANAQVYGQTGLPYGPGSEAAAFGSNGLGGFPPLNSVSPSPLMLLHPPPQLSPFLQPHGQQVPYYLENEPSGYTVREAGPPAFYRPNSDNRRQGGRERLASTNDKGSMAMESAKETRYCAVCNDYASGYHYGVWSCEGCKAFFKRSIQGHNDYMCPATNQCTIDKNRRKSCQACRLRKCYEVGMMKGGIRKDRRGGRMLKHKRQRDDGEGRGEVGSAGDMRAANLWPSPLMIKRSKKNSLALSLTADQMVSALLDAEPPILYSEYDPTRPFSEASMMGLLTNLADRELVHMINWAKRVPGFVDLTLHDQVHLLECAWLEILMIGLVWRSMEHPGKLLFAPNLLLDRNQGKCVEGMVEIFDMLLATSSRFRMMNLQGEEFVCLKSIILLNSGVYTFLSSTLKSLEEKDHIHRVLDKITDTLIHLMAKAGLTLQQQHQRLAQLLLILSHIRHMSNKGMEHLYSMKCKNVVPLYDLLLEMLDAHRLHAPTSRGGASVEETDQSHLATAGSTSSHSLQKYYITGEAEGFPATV

Assay [14] is described as follows: qHTS assay to identify small molecule HDAC inhibitors (AID 1259364).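 Also: wild-type HCT-116 cells with endogenous class I/II HDAC activity; top concentration of the series differs between compounds; nearly all actives have a fitted effect of over 45% in size.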 The method, boiled down:
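Screening used wild-type human colon HCT-116 cells incubated overnight, dosed with compounds for 2 hours, and assayed with a homogeneous luminogenic HDAC I/II reagent for 30 minutes at room temperature.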

Assay [15] is described as follows: qHTS assay to identify small molecule HDAC inhibitors - cell viability counter screen (AID 1259365). In outline:
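HCT-116 (wild type), 1,500 cells/well, overnight 37C/5% CO2; compound in DMSO 2hr; CellTiter-Glo 30min RT; luminescence read.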

Assay [16] can be described thus: qHTS assay to identify small molecule agonists of the sonic hedgehog signaling (Shh) pathway - cell viability counter screen (AID 1259366). Also: nearly all actives have a fitted effect of over 50% in size. Also: potency is read from the fitted curve at half-maximal effect. The method, boiled down: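 CellTiter-Fluor fluorescence read-out, 1 hr at 37C, added after 23hr compound exposure. Cells: 3T3 Gli1-Luc, an NIH/3T3 clone with stably integrated Gli1-Luc reporter, plated 4hr before compound.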

Assay [17] in a line: qHTS assay to identify small molecule antagonists of the sonic hedgehog signaling (Shh) pathway - cell viability counter screen (AID 1259367). Also: nearly all actives have a fitted effect of over 55% in size. Also: potency is read from the fitted curve at half-maximal effect. In outline: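 CellTiter-Fluor signal in conditioned medium-stimulated 3T3 Gli1-Luc cells, 23 hr compound exposure, 37C.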
Assay [18] in a line: qHTS assay to identify small molecule phospholipidosis (PLD) inducers (AID 1259344; active = well fitted curve in the direction sought with a large enough effect; an effect the other way counts as inactive or inconclusive). In outline: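 Accumulated phospholipid, stained red by LipidTOX during 24 h compound treatment of HepG2 cells at 37 C, is quantified from images as pit number and intensity, normalised per cell using Hoechst-stained nuclei.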
Assay [19] is described as follows: A CellTox Green Cytotoxicity Assay to monitor cytotoxicity in HEK293 cells - 16 hour (AID 1224888). Also: nearly all actives have a fitted effect of over 35% in size. In outline: as §2
Assay [20] concerns the target Androgen receptor (Homo sapiens) (UniProt P10275). The experiment in a line: qHTS assay to identify small molecule antagonists of the androgen receptor (AR) signaling pathway using the MDA cell line in the presence of 0.5 nM R1881 (AID 1259243). Also: nearly all actives have a fitted effect of over 50% in size. Also: potency is read from the fitted curve at half-maximal effect. In outline: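 With R1881 held at 0.5 nM (final), compound effects on MMTV-luciferase expression in MDA-kb2 cells were scored by luminescence after a 16 hr, 37C incubation.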

We go through 13 molecules from PubChem BioAssay (Tox21).

A number with no mark means an inactive call. Inconclusive results are not listed. Active and inactive are the calls of the source. Unless noted, calls follow the shape of the dose curve; as a rule, active = well fitted curve in the direction sought with a large enough effect in the repeat runs; inconclusive = weak or mixed curves; inactive = no such curve, though single readings can be large; an effect the other way counts as inactive or inconclusive.
% is scaled to controls: 0 for no effect and ±100 for the full control effect.

Sequence of Androgen receptor (Homo sapiens) (P10275 whole entry, looked up): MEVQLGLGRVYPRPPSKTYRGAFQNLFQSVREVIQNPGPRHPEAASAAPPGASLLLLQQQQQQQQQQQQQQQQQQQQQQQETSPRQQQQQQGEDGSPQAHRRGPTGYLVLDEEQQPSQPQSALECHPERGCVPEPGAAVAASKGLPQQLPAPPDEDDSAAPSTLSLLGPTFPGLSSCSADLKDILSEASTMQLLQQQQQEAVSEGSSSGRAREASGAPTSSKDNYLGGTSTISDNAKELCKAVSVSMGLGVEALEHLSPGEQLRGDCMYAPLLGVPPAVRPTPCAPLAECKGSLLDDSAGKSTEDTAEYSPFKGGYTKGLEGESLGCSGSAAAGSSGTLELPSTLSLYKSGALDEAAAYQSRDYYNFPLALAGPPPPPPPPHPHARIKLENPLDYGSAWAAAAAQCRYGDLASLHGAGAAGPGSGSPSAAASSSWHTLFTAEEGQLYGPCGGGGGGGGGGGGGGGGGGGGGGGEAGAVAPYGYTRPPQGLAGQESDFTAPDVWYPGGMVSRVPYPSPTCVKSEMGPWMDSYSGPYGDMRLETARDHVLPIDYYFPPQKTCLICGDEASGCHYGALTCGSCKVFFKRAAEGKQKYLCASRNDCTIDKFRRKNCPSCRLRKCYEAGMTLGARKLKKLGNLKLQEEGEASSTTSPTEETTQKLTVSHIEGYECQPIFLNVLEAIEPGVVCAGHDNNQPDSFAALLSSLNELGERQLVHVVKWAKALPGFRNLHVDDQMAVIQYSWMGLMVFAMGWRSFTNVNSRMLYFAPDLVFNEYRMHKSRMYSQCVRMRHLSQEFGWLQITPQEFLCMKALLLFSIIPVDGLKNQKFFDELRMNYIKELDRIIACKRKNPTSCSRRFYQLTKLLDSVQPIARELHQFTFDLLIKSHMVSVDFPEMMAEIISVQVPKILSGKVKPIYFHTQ

For `CCCCCCC/C=C/C=O`, the Potency entry in assay [1], in [2], in assay [3], in [4], in [5] and in assay [7] was “inactive” each time. The Potency result in [8], in assay [9], in [10], in assay [11], in assay [12] and in assay [13] was “inactive” in each case. Also, the Potency entry in assay [14], in [16] and in assay [17] was “inactive” throughout. Also, the molecule was called inactive in assay [6] and in [15].

Take `COc1ccc(CN(CCN(C)C)c2ncccn2)cc1`: the Potency entry in [1], in [2], in assay [3], in [4], in assay [5] and in assay [7] was “inactive” each time. Besides, the Potency result in assay [8], in [9], in assay [10], in assay [11], in assay [12] and in assay [18] was “inactive” in each case. Further, the Potency result in [14], in assay [16] and in assay [17] was “inactive” each time. In addition, the outcome in [6] and in assay [15] was inactive.

Turning to `O=c1[nH][nH]c2ccccc12`, the Potency result in [1], in assay [2], in assay [3], in assay [4], in assay [5] and in assay [7] was “inactive” throughout. Also, the Potency entry in [8], in assay [19], in assay [9], in [10], in assay [11] and in [20] was “inactive” each time. The Potency result in [14], in assay [16] and in assay [17] was “inactive” throughout. The molecule was called inactive in assay [6] and in assay [15].

Consider `CO[C@@H]1[C@@H](O[C@@H]2O[C@H](C)[C@@H](O[C@H]3C[C@@](C)(O)[C@@H](O)[C@H](C)O3)[C@H](N(C)C)[C@H]2O)[C@@H](CC=O)C[C@@H](C)[C@@H](O[C@@H]2CC[C@H](N(C)C)[C@@H](C)O2)/C=C/C=C/C[C@@H](C)OC(=O)C[C@H]1OC(C)=O`, for which the Potency result in [1], in assay [2], in [3], in assay [4], in assay [5] and in assay [7] was “inactive” throughout. Moreover, the Potency entry in assay [8], in assay [19], in assay [9], in assay [10], in [11] and in [13] was “inactive” throughout. Besides, the Potency entry in assay [14], in assay [16] and in assay [17] was “inactive” each time. Further, the molecule was called inactive in assay [6] and in [15].

`Cc1cc(SC2=C(O)C[C@@](CCc3ccc(N)cc3)(C(C)C)OC2=O)c(C(C)(C)C)cc1CO`: the Potency is 11 µM (active) in [1] and 19.5 µM (active) in assay [9]. Moreover, the Potency result in [2], in assay [3], in assay [4], in assay [5], in assay [7] and in assay [8] was “inactive” in each case. Moreover, the Potency result in [19], in [10], in assay [11], in assay [20], in assay [14] and in assay [16] was “inactive” throughout. Further, the Potency entry in assay [17] was “inactive”. Moreover, the call in [6] and in assay [15] was inactive.

`C=CC(=O)OCCCCCCCCCC`: the Potency result in [1], in assay [2], in [3], in assay [4], in assay [5] and in [7] was “inactive” each time. For the same molecule, the Potency entry in [8], in assay [19], in assay [9], in assay [10], in [11] and in assay [13] was “inactive” each time. For the same molecule, the Potency entry in [16] is “inactive”. Besides, the molecule was classed as inactive in assay [6] and in assay [15].

For the molecule `CCOc1cc(OCC)c(C(C)=O)cc1OCC`, the Potency entry in assay [1], in assay [2], in [3], in [4], in assay [5] and in assay [19] was “inactive” in each case. The Potency entry in assay [9], in [10], in assay [12] and in [14] was “inactive” in each case. The molecule was called inactive in assay [6] and in assay [15]. Moreover, the Potency in assay [7] is 19.2 µM (active); in assay [8], 19.2 µM (active); in assay [20], 26.8 µM (active); in [16], 10.7 µM (active); in assay [17], 8.48 µM (active).

`FC(F)(Cl)C(F)(Cl)Cl`: the Potency entry in assay [1], in assay [2], in [3], in assay [4], in assay [5] and in assay [7] was “inactive” in each case. In addition, the Potency entry in assay [8], in assay [9], in [10], in assay [11], in [12] and in [20] was “inactive” each time. Also, the Potency result in assay [13], in [14], in [16] and in assay [17] was “inactive” in each case. Moreover, the outcome in [6] and in assay [15] was inactive.

Consider `CC(=O)Nc1ccccc1O`, for which the Potency entry in assay [1], in [2], in assay [3], in [4], in assay [5] and in assay [7] was “inactive” in each case. Also, the Potency result in assay [8], in [9], in assay [10], in assay [11], in assay [12] and in [14] was “inactive” each time. Moreover, the Potency result in assay [16] and in assay [17] was “inactive” in each case. Moreover, the result in assay [6] and in assay [15] was inactive.

With `CCCC(=O)OCCC(C)C`, the Potency entry in assay [1], in assay [2], in assay [3], in assay [4], in assay [5] and in [7] was “inactive” each time. Also, the Potency entry in [8], in [19], in [9], in assay [11], in assay [12] and in assay [20] was “inactive” each time. For the same molecule, the Potency entry in assay [13], in assay [14], in [16] and in assay [17] was “inactive” throughout. For the same molecule, the call in assay [6] and in assay [15] was inactive.

Consider `CC(C)Cc1nccs1`, for which the Potency result in [1], in assay [2], in assay [3], in assay [4], in [5] and in [7] was “inactive” each time. For the same molecule, the Potency entry in [8], in assay [9], in assay [10], in [11], in assay [12] and in assay [14] was “inactive” throughout. The Potency entry in assay [16] is “inactive”. Moreover, the call in assay [6] and in [15] was inactive.

As for `COC=O`, the activity change, negative = cytotoxicity was -6.16% [at 6.97 µM] in [1]; 14.1% [at 6.97 µM] in assay [7]; 3.22% [at 6.97 µM] in [8]; -11.5% [at 6.97 µM] in assay [9]; 7.16% [at 8.39 µM] in assay [11]; -4.91% [at 8.39 µM] in assay [15]. Besides, the cytotoxicity increase in [2] was -12.1% [at 6.97 µM]; in [4] it was -4.32% [at 6.97 µM]; in [5], -11.8% [at 6.97 µM]; in [10], -0.393% [at 6.97 µM]. Also, the cytotoxicity in assay [3] is 0.137% [at 6.97 µM]. Further, in assay [6], the activity change, negative = cytotoxic is 5.42% [at 6.97 µM]. In addition, the activity change in [19] is -10.1% [at 6.97 µM, active compounds read high]. For the same molecule, the values for the activity change, negative = inhibition in [13] and in assay [14] were -1.73% [at 8.39 µM] and 0.883% [at 8.39 µM], respectively. Also, the viability change, negative = cytotoxic in [16] is 14% [at 8.39 µM]; in assay [17], 5.98% [at 8.39 µM].

As to `CC(C)(C)c1cc(C=O)cc(C(C)(C)C)c1O`, the Potency entry in [1], in assay [2], in assay [3], in assay [4], in assay [5] and in assay [7] was “inactive” each time. For the same molecule, the Potency result in [8], in assay [9], in [10], in [11], in assay [12] and in [14] was “inactive” in each case. Also, the Potency entry in assay [16] and in assay [17] was “inactive” each time. Also, the molecule was called inactive in [6] and in assay [15].
